{"source": "PubChem BioAssay (Tox21)", "note": "Results filed as inconclusive are left out. Entries that show only a call come without a potency. Activity calls are given as the source filed them. Calls follow the shape of the dose curve; as a rule, active = well fitted activation curve with a large enough effect in the signal ratio in the repeat runs (not every such curve was filed as active); inconclusive = weak or mixed curves, or effect the other way; inactive = flat fitted curve, though single readings scatter; the % refers to the signal ratio.", "data": [{"biological_target": "Bile acid receptor (Homo sapiens) (UniProt Q96RI1)", "sequence (Q96RI1 whole entry, looked up)": "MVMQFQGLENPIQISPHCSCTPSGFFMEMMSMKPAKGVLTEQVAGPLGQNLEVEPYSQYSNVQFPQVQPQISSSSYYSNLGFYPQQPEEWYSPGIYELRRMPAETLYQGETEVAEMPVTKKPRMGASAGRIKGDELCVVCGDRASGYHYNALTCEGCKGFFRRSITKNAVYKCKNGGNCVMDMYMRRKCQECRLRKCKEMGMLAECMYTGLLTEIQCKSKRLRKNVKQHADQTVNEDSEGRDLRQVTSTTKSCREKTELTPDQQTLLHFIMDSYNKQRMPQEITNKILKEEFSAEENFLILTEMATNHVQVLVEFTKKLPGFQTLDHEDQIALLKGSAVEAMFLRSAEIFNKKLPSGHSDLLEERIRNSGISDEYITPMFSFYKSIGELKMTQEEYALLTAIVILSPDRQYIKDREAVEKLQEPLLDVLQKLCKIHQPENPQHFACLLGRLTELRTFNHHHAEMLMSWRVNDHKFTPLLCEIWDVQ", "experiment": "qHTS assay to identify small molecule agonists of the farnesoid-X-receptor (FXR) signaling pathway (AID 743220)", "settings": "HEK293T FXR-UAS-bla, beta-lactamase FRET ratio, 16 h; series mostly up to 62.6 µM", "from_the_text": "National Center for Advancing Translational Sciences [NCATS]\nNIH Chemical Genomics Center [NCGC]\nU.S. Environmental Protection Agency [EPA]\nNational Institutes of Environmental Health Sciences [NIEHS]\nNational Toxicology Program [NTP]\nU.S. Food and Drug Administration [FDA]\nThe farnesoid-X-receptor (FXR), a nuclear hormone receptor, is highly expressed in liver, intestine, kidney and adrenal cortex. Natural ligands of FXR are the bile acids (Cholic acid, Chenodeoxy cholic acid etc). FXR is an important regulator of diverse metabolic pathways, including the bile acid homeostasis, lipid and glucose metabolisms. FXR regulates the expression of target genes by binding either as a monomer or as a heterodimer with the retinoid X receptor (RXR). Numerous studies have reported that FXR exerts protective function during cholestasis, diabetes, liver regeneration, and cancer. To identify compounds that activate FXR signaling, GeneBLAzer FXR-UAS-bla HEK 293T cell line (Invitrogen, Carlsbad, CA) containing a beta-lactamase reporter gene under the control of a UAS response element was used to screen the Tox21 10K compound library.\nTox21 Assay Protocol Summary:\nFXR-bla cells were dispensed at 5000 cells/5uL/well in 1536-well black wall/clear bottom plates using a Multidrop Combi (Thermo Fisher Scientific, Waltham, MA) dispenser. After the assay plates were incubated at 37C and 5% CO2 for 5 h, 23 nL of compounds dissolved in DMSO, positive controls or DMSO only was transferred to the assay plate by a Pintool station (Kalypsys, San Diego, CA). The assay plates were incubated at 37C for 16 h. After 1 uL of LiveBLAzerTM B/G FRET substrate was added using a Bioraptr Flying Reagent Dispenser (FRD) workstation (Beckman Coulter, Indianapolis, IN), the plates were incubated at room temperature for 2 h, and fluorescence intensity was measured by an Envision plate reader (PerkinElmer, Shelton, CT).", "values": [{"smiles": "CCN(C)C(=O)Oc1cccc([C@H](C)N(C)C)c1", "Potency": "inactive"}, {"smiles": "CC(C)C(=O)OCCc1ccccc1", "Potency": "inactive"}, {"smiles": "CCCC(=O)C(C)=O", "Potency": "inactive"}, {"smiles": "COCCOCCOCCOCCO", "Potency": "inactive"}, {"smiles": "COC(=O)c1ccccc1C(=O)c1ccc(OCCN2CCCCC2)cc1", "Potency": "inactive"}, {"smiles": "N[C@@H](COP(=O)(O)O)C(=O)O", "Potency": "inactive"}, {"smiles": "CCCOC(OCCC)OCCC", "Potency": "inactive"}, {"smiles": "NS(=O)(=O)c1cc2c(cc1Cl)CN(C1CCCCC1)C2=O", "Potency": "inactive"}, {"smiles": "O=C(O)c1cc(Br)c(O)c(Br)c1", "Potency": "inactive"}, {"smiles": "CN(C)c1ccc(C=O)cc1", "Potency": "inactive"}, {"smiles": "CCOc1cc(NC(C)=O)ccc1C(=O)OC", "Potency": "inactive"}, {"smiles": "CCCCCCOC(=O)CC", "Potency": "inactive"}, {"smiles": "CNC(=O)[C@H]1O[C@@H](n2cnc3c(NCc4cc(Cl)ccc4OCc4cc(C)no4)ncnc32)[C@H](O)[C@@H]1N", "Potency": "inactive"}, {"smiles": "O=C(O)c1ccc(Cl)cc1Cl", "Potency": "inactive"}, {"smiles": "COc1nccnc1NS(=O)(=O)c1ccc(N)cc1", "Potency": "inactive"}, {"smiles": "C=C(C)C(=O)OCCOP(=O)(O)OCCOC(=O)C(=C)C", "Potency": "inactive"}, {"smiles": "C=CCCCCCCCCCCCC", "Potency": "inactive"}, {"smiles": "CN(C)CCOCCO", "Potency": "inactive"}, {"smiles": "N[C@@H](CCC(=O)Nc1ccc([N+](=O)[O-])cc1)C(=O)O", "Potency": "inactive"}, {"smiles": "CC(=O)c1sc(C)nc1C", "Potency": "inactive"}, {"smiles": "O=C(NCC(O)CO)c1c(I)c(C(=O)NCC(O)CO)c(I)c(N(CCO)C(=O)CO)c1I", "note": "(stereo not given)", "Potency": "inactive"}, {"smiles": "CCN1CCc2nc(N)oc2CC1", "Potency": "inactive"}, {"smiles": "Cc1nc2n(c(=O)c1CCN1CCC(c3noc4cc(F)ccc34)CC1)CCC[C@H]2O", "Potency": "inactive"}, {"smiles": "COc1cc(N)ccc1C", "Potency": "inactive"}, {"smiles": "O=C(O)CCSSCCC(=O)O", "Potency": "inactive"}, {"smiles": "COc1ccc(Br)c(C)c1", "Potency": "inactive"}, {"smiles": "O=C(O)c1cc(Cl)cc([N+](=O)[O-])c1Cl", "Potency": "inactive"}, {"smiles": "Cc1ccsc1/C=C/C1=NCCCN1C", "Potency": "inactive"}, {"smiles": "O=C1c2ccccc2C(=O)N1CCl", "Potency": "inactive"}, {"smiles": "CCOCCOC(=O)/C=C/c1ccc(OC)cc1", "Potency": "inactive"}, {"smiles": "CC1=C(C(=O)O)N2C(=O)[C@@H](NC(=O)[C@H](N)c3ccc(O)cc3)[C@H]2SC1", "Potency": "inactive"}, {"smiles": "CC(=C(CCOC(=O)C(C)C)SSC(CCOC(=O)C(C)C)=C(C)N(C=O)Cc1cnc(C)nc1N)N(C=O)Cc1cnc(C)nc1N", "Potency": "inactive"}, {"smiles": "Cc1ccc(C=O)cc1C", "Potency": "inactive"}, {"smiles": "c1ccc2nccnc2c1", "Potency": "inactive"}, {"smiles": "NS(=O)(=O)c1ccc(NC(=O)CCC(=O)O)cc1", "Potency": "inactive"}, {"smiles": "CCCCCCCCC(=O)Cl", "Potency": "inactive"}, {"smiles": "CC(C)OC(=O)CCCCC(=O)OC(C)C", "Potency": "inactive"}, {"smiles": "CC(=O)c1ccc2c(c1)Cc1ccccc1-2", "Potency": "inactive"}, {"smiles": "O=C1c2ccccc2C(=O)C1c1ccccc1", "Potency": "inactive"}, {"smiles": "Cc1ccccc1C(=O)Nc1ccc(C(=O)N2CCCC(N(C)C)c3ccccc32)cc1", "note": "(stereo not given)", "Potency": "inactive"}]}]}
